Source: PubChem BioAssay AID652067 (The Scripps Research Institute Molecular Screening Center, 2013)
Among all 370,000 compounds or so, about 5,400 (1.5%) were called active.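 How the source made its calls: active means activation above the mean of all tested compounds plus 3 SD (cut at about 5.5% in these data); inactive means the rest.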 Only a selection was taken, and actives are over-represented in it overall.

Tested on: DAF-12 nuclear receptor (Haemonchus contortus)
Experiment: H. contortus DAF-12 nuclear receptor activators, primary screen, cell-based, luminescence, HEK293, lit1-tk-luc reporter (AID 652067);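 further: 100% = response to 3 µM Δ7-dafachronic acid high control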
Conditions: HEK293 hcDAF-12 lit1-tk-luc reporter, at 6.8 µM, active compounds read high, 0% DMSO, 100% Δ7-dafachronic acid

SMILES	activation
Cc1ccc(-n2c(SCC(=O)Nc3cccc4ccccc34)nnc2-c2ccco2)cc1	-2.24% (inactive)
COc1ccc(C2CC(c3cccs3)=NN2C(=O)CSc2nnc(N)s2)cc1OC (stereo unspecified)	-1.14% (inactive)
Cc1nn(C(=O)c2ccoc2C)c(N)c1-c1ccccc1	12.4% (active)
CCc1c(C)nc2c(OC)cccc2c1Cl	-0.4% (inactive)
CCOC(=O)[C@]12CCCCC/C=C\1N(Cc1ccc(OC)cc1)C(=O)[C@H]2CC(=O)NCCCN1CCCC1=O	-0.09% (inactive)
Cc1cccc(NC(=O)Nc2ccc3c(c2)OCO3)n1	8.33% (active)
CC1CC(C)CN(CCCNC(=O)c2csc3c2CCCCC3)C1 (stereo unspecified)	0.75% (inactive)
Cc1cc(-c2ccccc2)n2nc(C)c(-c3ccccc3)c2n1	-0.96% (inactive)
CCCc1nc2c3ccccc3ccn2c1Cc1ccccc1C(F)(F)F	5.09% (inactive)
COC(=O)C1=C(C)N(Cc2ccc(C(F)(F)F)cc2)C(=NCc2ccc(C(F)(F)F)cc2)NC1c1cccc(Cl)c1 (stereo unspecified)	-0.62% (inactive)
COc1ccc(-c2ccc3c(n2)CCCN3S(=O)(=O)c2ccc(C)cc2)cc1	-0.08% (inactive)
CCCOC(=O)Cc1c(O)c2ccccc2[nH]c1=O	0.81% (inactive)
CC(C)(C)C(=O)Nc1c(Br)c(C2CC2)nn1-c1ccccc1	-0.94% (inactive)
C[C@@H](CN1C2=NC[C@@H](Cc3ccccc3)N2C[C@H]1Cc1ccc(O)cc1)NC(=O)CCC1CCCCC1	-1.42% (inactive)
Cc1ccccc1C(=O)OC1OC(=O)C(Cl)=C1Nc1ccccc1 (stereo unspecified)	-2.44% (inactive)
COc1ccc2c(c1)N(C)/C(=C1/SC(=S)N(NC(C)=O)C1=O)S2	-1.24% (inactive)
CC(=O)c1ccc(NC(=O)c2sc3nc4n(c(=O)c3c2C)CCCCC4)cc1	3.47% (inactive)
COC(=O)CNC(=O)c1ccc2c(c1)S(=O)(=O)c1ccccc1C2=O	-0.44% (inactive)
CCOC(=O)c1ccc(-c2ccc3ncnc(N(C)Cc4sccc4C)c3c2)o1	0.56% (inactive)
CCOC(=O)c1ccccc1NC(=O)COC(=O)CCC(=O)N1CCOCC1	-0.53% (inactive)
COC(=O)c1cc2c(N)c(C(=O)c3ccc(Cl)cc3)sc2nc1C(OC)OC	0.3% (inactive)
CC(=O)c1cc(-c2ccc3ccccc3c2)c(=O)n2c1CCC2	-0.26% (inactive)

SMILES	activation
O=c1c2c(nc3cc(-c4cccc(Cl)c4)[nH]n13)CCCC2	8.74% (active)
Cc1ccccc1Nc1nc(N)nc(CSc2nnc3ccccn23)n1	0.54% (inactive)
CCOC(=O)[C@]12CCCC3=C1N(CCC3)C(=O)[C@@H](CC(=O)N1CCSCC1)C2	-2.29% (inactive)
O=C(COc1cccc2c1CCNC2=O)NC1CCCCC1	0.88% (inactive)
O=C(O)c1ccccc1-c1ccccc1C(=O)Nc1cccc2ccccc12	5.93% (active)
Cc1ccc2nc(-c3cccnc3)c(NC3CCCC3)n2c1	-1.32% (inactive)
Cn1c(SCC(=O)NC2CCCCC2)nnc1-c1cc2ccccc2o1	-0.36% (inactive)
O=C(O)c1[nH]c2ccccc2c1C(c1cccc(O)c1)c1c(C(=O)O)[nH]c2ccccc12	6.89% (active)
Nc1ccc2[nH]c(=S)sc2c1	7.75% (active)
COc1ccccc1C(=O)NC1CCCCN(C(C)C)C1=O (stereo unspecified)	0.55% (inactive)
Cc1ccc(-c2nc3ccccc3[nH]2)cc1N	10.9% (active)
COc1ccc(-n2nnnc2SCC(=O)NCc2cccs2)cc1	-2.07% (inactive)
Cc1ccc(-c2nnc(SCC(=O)Nc3ccc(Oc4ccccc4)cc3)n2Cc2ccco2)cc1	-2.76% (inactive)
c1ccc(-c2cc(-c3ccccc3)[nH]n2)cc1	11.7% (active)
Clc1ccc(-n2c(COc3ccccc3)nnc2SCc2nc3ccccc3[nH]2)cc1	-0.51% (inactive)
Cc1cc(NCCc2c[nH]c3ccccc23)ccc1Oc1cccnc1	-1.55% (inactive)
O=C(O)Cn1cnc2c(NCc3ccccc3)ncnc21	0.95% (inactive)
Nc1nonc1C(=O)NCCc1ccccc1	-1.41% (inactive)
CC(C)CNC(=O)OCc1cn(Cc2ccc(F)cc2)nn1	-2.06% (inactive)
CCOc1ccc2[nH]c(=S)sc2c1	-0.28% (inactive)
O=C1CC(c2ccc3c(c2)OCO3)N=C2N(CC3CC3)C/C(=C/c3ccccc3)N12 (stereo unspecified)	-3.84% (inactive)
Clc1ccc(C(Cn2ccnc2)OCc2ccsc2Cl)c(Cl)c1 (stereo unspecified)	-3.27% (inactive)

SMILES	activation
COc1ccc(-c2cc3n(n2)CCc2nc4ccccc4n2-3)cc1	2.18% (inactive)
CCN(CC)CCn1c(/N=C/c2cc(Br)ccc2O)nc2ccccc21	6.13% (active)
CC[C@H](NC(=O)[C@H](Cc1ccccc1)NC(=O)[C@H]1O[C@@H](n2cnc3c(=O)[nH]c(N)nc32)[C@H](O)[C@@H]1O)c1ccccc1	-0.3% (inactive)
O=C(COc1ccccc1Cl)Nc1ccccc1C(=O)NC1CC1	0.7% (inactive)
COc1ccccc1C1=Nc2cccc3cccc(c23)N1	-1.59% (inactive)
COc1ccc(C(=O)NCCSc2ccccc2C)cc1	5.88% (active)
O=S1(=O)c2c(cccc2N2CCCC2)O[C@H](COCc2ccccc2)CN1C1CC1	-1.28% (inactive)
COc1ccc(/C=C2\CC3(OC(C)=O)CCCN2C3)cc1 (stereo unspecified)	-3.46% (inactive)
Cc1ccc(NC(=O)c2ccc(Cl)nc2)cc1S(=O)(=O)N1CCOCC1	-0.39% (inactive)
N#Cc1cccc(C(=O)NCC2CCN(C(=O)C(=O)c3cc4ccccc4o3)CC2)c1	-1.58% (inactive)
COc1ccc(-n2c(COc3ccccc3)nnc2SCC(=O)Nc2ccc3c(c2)OCO3)cc1	-3.31% (inactive)
COc1ccc(CNC(=O)C(=O)NCC2OCCN2C(=O)c2ccc(OC)cc2)cc1 (stereo unspecified)	-1.18% (inactive)
O=C(Nc1ccccc1C(F)(F)F)c1cc(-c2ccc(O)cc2)on1	-0.51% (inactive)
COc1cccc(-c2cc3nc(NCCOc4ccccc4Cl)n(C)c(=O)c3s2)c1	-0.41% (inactive)
NC(=S)N/N=C/c1coc2cc(Cl)ccc2c1=O	5.81% (active)
Cc1c(C(=O)Nc2ccccn2)oc2ccc(Br)cc12	10.7% (active)
CC1CC(C)CN(C/C=C/c2ccccc2[N+](=O)[O-])C1 (stereo unspecified)	6% (active)
CCC(CO)Nc1cccc2c1S(=O)(=O)N(Cc1cn(Cc3ccccc3C(F)(F)F)nn1)Cc1ccccc1O2 (stereo unspecified)	-0.6% (inactive)
CCN(CC)c1nc(-c2ccccc2)cc(C(F)(F)F)c1C#N	-1.43% (inactive)
COc1ccc(OC)c(NC(=O)c2cccc(S(=O)(=O)N3CCN(C(C)=O)CC3)c2)c1	0.25% (inactive)
CCC(NC(=O)C1C2C=CC3(CN(Cc4ccccc4)C(=O)C13)O2)c1ccccc1 (stereo unspecified)	-1.89% (inactive)
C/C(=N\NC(=O)OC(C)(C)C)c1ccc[nH]1	1.29% (inactive)

SMILES	activation
COc1ccccc1OCc1nc2ccccc2s1	17.9% (active)
O=C(OCC#CCSc1nnc(-c2ccco2)o1)c1ccc(F)cc1	-1.32% (inactive)
Cc1ccc(NN=Nc2nc3c([nH]2)c(=O)n(C)c(=O)n3C)cc1	9.25% (active)
CCOC(=O)c1cnn(Cc2ccccc2Cl)c1N	1.1% (inactive)
Cc1ccc(SCCC(=O)NCc2ccccn2)cc1	0.97% (inactive)
COC(=O)C[C@@H]1CC[C@@H]2[C@@H](COc3ccc(NC(=O)Nc4ccc(F)c(F)c4)cc3C(=O)N2C)O1	-4.16% (inactive)
CCOC(=O)[C@@]12CN(C(=O)OC(C)(C)C)CC=C1N(Cc1ccc(OC)cc1)C(=O)[C@H]2CC(=O)NCc1ccc(OC)c(OC)c1	-1.83% (inactive)
Cc1[nH]c2ccccc2c1CC(=O)Nc1ccc(Nc2cccnc2)c(-c2cccc(Cl)c2)c1	1.03% (inactive)
Cc1oc(CC(C)C)c(CN2CCCC2)c1C(=O)O	-1.65% (inactive)
CC(=O)n1c(C=Nc2ccccc2)c(O)c2ccccc21	7.8% (active)
Cc1cc(O)c(Sc2ccccc2)c(=O)o1	0.75% (inactive)
O=C(O)CC(CC(=O)N1CCOCC1)c1ccccc1 (stereo unspecified)	-2.07% (inactive)
Cn1c(SCC(=O)c2ccccc2)ncc(C(=O)Nc2ccc(F)cc2)c1=O	0.15% (inactive)
COc1cc(/C=C/C(=O)n2cnc3ccccc32)cc(OC)c1OC	0.33% (inactive)
Cc1cccc(Nc2nnc(SCC(=O)c3c(N)n(C4CC4)c(=O)[nH]c3=O)s2)c1C	-1.19% (inactive)
CCOc1ccc(-n2c(SCC(=O)Nc3cc(C)c(NC(=O)c4ccccc4)cc3OC)nnc2-c2cccs2)cc1	-0.56% (inactive)
CC(C)CNc1cccc2c1S(=O)(=O)N[C@H](C)CO2	-1.2% (inactive)
Oc1ccccc1-c1cc(-c2ccc(Cl)cc2)n[nH]1	20.9% (active)
O=C(Cn1c(-c2cncs2)nc2ccccc21)NC1CCCC1	-0.67% (inactive)
CCN(CC)CC(=O)Nc1sc2c(c1C(=O)c1ccccc1C)CCC2	-0.3% (inactive)
